According to PubChem BioAssay AID1159580 (chemical genetic matrix, 2015):
“And” between values parts separate entries of the source, which are not always exact repeats. Equal values may be shown once. The whole screen tested about 5,500 compounds, of which about 2,000 (36%) were called active. Inconclusive results (about 18%) are left out. Cut-off read from the data, not from the text of the source: active = normalized growth mostly below about 0.91 (no sharp cut-off); inconclusive = no clear call, values can overlap the other calls; inactive = mostly above about 0.92. Some of the results follow.

Assay: chemical genetic growth profiling, strain panel (AID 1159580);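 note: tested at 20 µM; growth read once vehicle control cultures reached saturation at 30 °C; 1 = growth at the plate median or of vehicle wells; lower values mean less growth of the strain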
Conditions: S. cerevisiae deletion strains, growth OD

Measured: normalized growth

O=c1c(O)c(-c2ccc(O)c(O)c2)oc2cc(O)ccc12
active: locus YAL013W, strain DEP1, hits give low values 0.836 | locus YDL074C, strain BRE1, hits give low values 0.742 | locus YDR162C, strain NBP2, hits give low values 0.831 | locus YDR502C, strain sam2, hits give low values 0.915 | locus YER167W, strain BCK2, hits give low values 0.9 | locus YGL086W, strain mad1, hits give low values 0.905 | locus YGR078C, strain PAC10, hits give low values 0.756 | locus YGR135W, strain pre9, hits give low values 0.85 | locus YGR229C, strain SMI1, hits give low values 0.372 | locus YHR030C, strain SLT2, hits give low values 0.899 and 0.324 | locus YHR079C, strain IRE1, hits give low values 0.381 | locus YHR129C, strain ARP1, hits give low values 0.861 | locus YIL066C, strain RNR3, hits give low values 0.846 | locus YJL095W, strain BCK1, hits give low values 0.743 and 0.428 | locus YJR043C, strain POL32, hits give low values 0.778 | locus YJR066W, strain TOR1, hits give low values 0.59 | locus YJR075W, strain HOC1, hits give low values 0.83
inactive: locus YAL021C, strain ccr4, hits give low values 1 | locus YAL026C, strain drs2, hits give low values 0.965 | locus YAL030W, strain snc1, hits give low values 1 | locus YBL061C, strain skt5, hits give low values 0.964 | locus YBR009C, strain hhf1, hits give low values 1.01 | locus YBR021W, strain FUR4, hits give low values 0.961 | locus YBR023C, strain chs3, hits give low values 0.961 | locus YBR171W, strain sec66, hits give low values 0.977 | locus YBR229C, strain ROT2, hits give low values 0.993 | locus YBR231C, strain swc5, hits give low values 0.921 | locus YBR279W, strain paf1, hits give low values 0.983 | locus YCL011C, strain gbp2, hits give low values 0.982 | locus YCL016C, strain dcc1, hits give low values 0.977 | locus YCL029C, strain bik1, hits give low values 0.988 | locus YCL069W, strain vba3, hits give low values 1.01 | locus YCR088W, strain abp1, hits give low values 1 | locus YDL005C, strain med2, hits give low values 0.987 | locus YDL035C, strain GPR1, hits give low values 0.864 | locus YDL040C, strain nat1, hits give low values 1 | locus YDL101C, strain DUN1, hits give low values 0.98 | locus YDL134C, strain PPH21, hits give low values 0.955 | locus YDL185W, strain tfp1, hits give low values 0.972 | locus YDL192W, strain arf1, hits give low values 0.946 | locus YDR001C, strain nth1, hits give low values 1 | locus YDR069C, strain doa4, hits give low values 0.904 | locus YDR101C, strain arx1, hits give low values 0.957 | locus YDR137W, strain rgp1, hits give low values 0.978 | locus YDR150W, strain NUM1, hits give low values 0.946 | locus YDR159W, strain sac3, hits give low values 0.934 | locus YDR195W, strain ref2 0.969 | locus YDR297W, strain sur2, hits give low values 0.966 | locus YDR318W, strain mcm21, hits give low values 0.927 | locus YDR334W, strain swr1, hits give low values 0.981 | locus YDR335W, strain msn5, hits give low values 0.995 | locus YDR388W, hits give low values 0.974 | locus YDR392W, strain spt3, hits give low values 0.845 | locus YEL003W, strain gim4, hits give low values 0.961 | locus YEL037C, strain rad23, hits give low values 0.988 | locus YEL061C, strain CIN8 (second series), hits give low values 0.996 | locus YEL061C, strain CIN8, hits give low values 0.95 | locus YER015W, strain faa2, hits give low values 0.974 | locus YER016W, strain bim1, hits give low values 0.989 | locus YER110C, hits give low values 0.982 | locus YER111C, strain swi4, hits give low values 0.97 | locus YER155C, strain BEM2 (second series), hits give low values 0.89 | locus YER155C, strain BEM2, hits give low values 1.02 | locus YFR010W, strain ubp6, hits give low values 0.96 | locus YGL078C, strain dbp3, hits give low values 0.988 | locus YGL167C, strain pmr1, hits give low values 0.972 | locus YGL173C, strain kem1, hits give low values 0.938 | locus YGL227W, strain vid30, hits give low values 0.994 | locus YGL240W, strain doc1, hits give low values 1.03 | locus YGL248W, strain PDE1, hits give low values 0.923 | locus YGL253W, strain hxk2, hits give low values 0.969 | locus YGR252W, strain gcn5, hits give low values 0.873 | locus YHR013C, strain ard1, hits give low values 0.94 | locus YHR027C, strain rpn1, hits give low values 0.988 | locus YHR079C, strain IRE1 (second series), hits give low values 0.978 | locus YHR094C, strain hxt1, hits give low values 1.01 | locus YHR142W, strain chs7, hits give low values 0.982 | locus YHR200W, strain rpn10, hits give low values 0.938 | locus YIL073C, strain SPO22, hits give low values 0.851 | locus YIL125W, strain kgd1, hits give low values 0.967 | locus YIR030C, strain dcg1, hits give low values 1.01 | locus YJL092W, strain hpr5, hits give low values 0.995 | locus YJL095W, strain BCK1 (second series), hits give low values 0.981 | locus YJL115W, strain asf1, hits give low values 0.998 | locus YJL129C, strain trk1, hits give low values 0.966 | locus YJL134W, strain LCB3, hits give low values 1 | locus YJL154C, strain vps35, hits give low values 0.999 | locus YJL164C, strain tpk1, hits give low values 0.985 | locus YJL166W, strain qcr8, hits give low values 0.986 | locus YJL168C, strain set2, hits give low values 0.985 | locus YJL187C, strain SWE1 (second series), hits give low values 0.915
